From PubChem
Rows were chosen to be rich in hits. Some 12% of all compounds tested hit in one or more screens of this group.
HP1b chromo inh: HTS for Inhibitors of HP1-beta Chromodomain Interactions with Methylated Histone Tails; Chromobox protein homolog 1 (Homo sapiens), P83916; AlphaScreen HP1-beta / biotin-H3K9me3 peptide binding; Potency, µM (highest dose often 114 µM), for inactives: at the top dose activity change, negative = inhibition, most hits filed as inhibitors; actives 0.56% (n = 390,000); AID 540317, 2011; further: nearly all actives have a fitted effect of over 70% in size
Target sequence (P83916 whole entry, looked up): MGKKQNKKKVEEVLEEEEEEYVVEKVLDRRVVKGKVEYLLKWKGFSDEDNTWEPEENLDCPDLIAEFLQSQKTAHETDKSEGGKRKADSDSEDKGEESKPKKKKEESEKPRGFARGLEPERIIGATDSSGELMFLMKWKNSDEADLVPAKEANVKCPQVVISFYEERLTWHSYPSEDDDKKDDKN
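Compound inhibition of the preformed complex between 50 nM HP1-beta and 50 nM biotinylated H3K9me3 peptide was read by AlphaScreen. Buffer was PBS pH 7.4 with 0.01% Tween-20. Incubations ran 30 min at room temperature, with 10 ug/mL donor/acceptor beads.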
PLK1 PBD block: qHTS for Inhibitors of PLK1-PDB (polo-like kinase 1 - polo-box domain): Primary Screen | AID 720504, 2013 | Serine/threonine-protein kinase PLK1 (Homo sapiens), P53350 | actives 2.8% (n = 360,000) | Potency, µM, for inactives: max response, negative = inhibition, hits mostly inhibitors | Plk1 PBD binding of FITC phosphopeptide, fluorescence polarization; further: series mostly up to about 57 µM; on the % scale 0 is the no-effect control and ±100 the full control effect; nearly all actives have a fitted effect of over 65% in size
JMJD2A Tudor inh: qHTS Assay for Inhibitors of JMJD2A-Tudor Domain. actives 4.4% (n = 390,000). Lysine-specific demethylase 4A (Homo sapiens), O75164. AlphaScreen JMJD2A-Tudor / H3K4me3 peptide binding. AID 504339, 2011. Potency, µM (highest dose often 114 µM), inactives show at the top dose activity change, negative = inhibition, hits mostly inhibitors; further: on the % scale 0 is the no-effect control and ±100 the full control effect; nearly all actives have a fitted effect of over 50% in size
G9a inh: qHTS Assay for Inhibitors of Histone Lysine Methyltransferase G9a. G9a H3K9 monomethylation, AlphaScreen, 2 h. Histone-lysine N-methyltransferase EHMT2 (Homo sapiens), Q96KQ7. Potency, µM (titrated, usually from 102 µM), inactives show at the highest dose activity, negative = inhibition, usual class: inhibitors. actives 8.8% (n = 350,000); further: on the % scale 0 is the no-effect control and ±100 the full control effect; nearly all actives have a fitted effect of over 75% in size
Target sequence (Q96KQ7 913-1193 limits assumed): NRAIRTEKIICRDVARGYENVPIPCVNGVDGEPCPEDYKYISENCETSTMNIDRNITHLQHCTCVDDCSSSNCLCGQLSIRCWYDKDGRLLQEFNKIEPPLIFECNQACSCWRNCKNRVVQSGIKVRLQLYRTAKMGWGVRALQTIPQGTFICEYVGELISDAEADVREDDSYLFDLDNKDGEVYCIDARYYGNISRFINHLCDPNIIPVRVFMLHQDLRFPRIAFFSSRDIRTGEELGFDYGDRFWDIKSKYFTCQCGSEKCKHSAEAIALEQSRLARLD
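AlphaScreen detection with an anti-monomethyl H3K9 antibody quantified product after a 2 h room-temperature reaction containing 500 nM biotinylated H3K9 peptide, 20 µM SAM and 20 nM enzyme, which had been preincubated 15 min with compound.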
BAZ2B block: qHTS Assay for Inhibitors of BAZ2B; Bromodomain adjacent to zinc finger domain protein 2B (Homo sapiens), Q9UIF8; AlphaScreen BAZ2B-H3K14Ac peptide displacement; Potency, µM (highest dose often 114 µM), inactives show at the top dose activity change, negative = inhibition, hits mostly inhibitors; actives 4.4% (n = 360,000); further: on the % scale 0 is the no-effect control and ±100 the full control effect; nearly all actives have a fitted effect of over 60% in size
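AlphaScreen displacement: compounds (up to 110uM) incubated 30 min at room temperature with a preformed 50 nM BAZ2B/50 nM biotinylated H3K14Ac peptide complex in PBS pH 7.4 with Tween-20. Donor and acceptor beads at 10 ug/mL final added, 20 min light-protected before reading.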
Sfp PPTase inh: qHTS Assay for Inhibitors of Bacillus subtilis Sfp phosphopantetheinyl transferase (PPTase) | 4'-phosphopantetheinyl transferase ffp (Bacillus subtilis), Q9F4F7 | Biochemical Sfp PPTase activity, qHTS | Potency, µM, without a hit: largest response in the series, negative = inhibition, actives largely listed as inhibitors | actives 3.5% (n = 310,000) | AID 1490, 2009;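 further: the enzyme is Sfp with the accession as filed and its product quenches rhodamine fluorescence; 0% = enzyme reaction without inhibitor and -100% = no enzyme wells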
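After 15 min at room temperature with compound, 15 nM Sfp received 5 uM rhodamine-CoA plus 12.5 uM BHQ-2-ybbR (50 mM Hepes pH 7.6, 10 mM MgCl2). Rate came from the fluorescence difference over 30 min, ex 525/em 598 nm.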
An asterisk follows results filed as active; [ ] = dose if it differs, or a comment. The call rests on the fitted dose curve; in most records, active means well fitted curve in the direction sought with a large enough effect; inconclusive means small, poorly fitted or top-dose-only effect, or another doubt; inactive means no such curve, though single readings can be large; an effect the other way counts as inactive or inconclusive. Potency means the concentration at half of the fitted maximal effect.

CCOC(=O)COc1ccc(C2NC(C(=O)O)CS2)cc1 (stereo unspecified) was read as HP1b chromo inh inconclusive, PLK1 PBD block -6.7%, JMJD2A Tudor inh 7.94µM*, G9a inh inconclusive, BAZ2B block 56.2µM* and Sfp PPTase inh 44.7µM*.
Screening Clc1ccc(-n2nnnc2-c2cnc3ccccc3c2-c2ccccc2)cc1 returned HP1b chromo inh 5.2%, PLK1 PBD block 0.8%, JMJD2A Tudor inh -30.6%, G9a inh 14.1µM*, BAZ2B block -20.1% and Sfp PPTase inh -3.8%.
Cc1cccc(-c2noc(-c3ccccc3OCC(=O)Nc3ccc([N+](=O)[O-])cc3)n2)c1 was read as HP1b chromo inh -15.2%, JMJD2A Tudor inh 28.2µM*, G9a inh inconclusive and BAZ2B block -34.2%.
For COc1cc(C2NC(=S)NC3=C2CCc2ccccc23)cc(OC)c1OC (stereo unspecified) the results were HP1b chromo inh -9.7%, PLK1 PBD block -28.9%, JMJD2A Tudor inh -16.7%, G9a inh 10µM*, BAZ2B block 2.1% and Sfp PPTase inh 22.0%.
`COc1ccc(CC(=O)Nc2ccc(OC(C)=O)cc2C(=O)O)cc1` gave HP1b chromo inh 27.1%, PLK1 PBD block -7.9%, JMJD2A Tudor inh -17.5%, G9a inh -19.7%, BAZ2B block -17.3% and Sfp PPTase inh 6.5%.
Screening O=C(Cn1cc2c(n1)CCCC2)Nc1cc(C(F)(F)F)ccc1Cl returned HP1b chromo inh 21.0%, JMJD2A Tudor inh -0.7%, G9a inh 3.2%[59 µM] and BAZ2B block 3.4%.
Screening CCn1c(CNc2ccc(C(=O)O)cc2)nc2ccccc21 returned HP1b chromo inh 13.5%, PLK1 PBD block 1.1%, JMJD2A Tudor inh -5.0%, G9a inh 1.4%[59 µM], BAZ2B block -7.4% and Sfp PPTase inh -24.2%.
For C/C(=N\Nc1nc2c(s1)CCCC2)c1ccccc1 the results were HP1b chromo inh inconclusive, PLK1 PBD block inconclusive, JMJD2A Tudor inh inconclusive, G9a inh inconclusive, BAZ2B block 44.7µM* and Sfp PPTase inh inconclusive.
CC[C@@H](C(=O)[C@@H](C)[C@@H](O)[C@H](C)CCc1ccc(C)c(O)c1C(=O)O)C1O[C@](CC)(C2CC[C@](O)(CC)[C@H](C)O2)C[C@@H]1C (stereo partly specified) was read as Sfp PPTase inh 0.5%.
CCCN(CCC)C(=O)c1cc([N+](=O)[O-])cc2c1-c1ccc([N+](=O)[O-])cc1C2=C(C#N)C#N was read as HP1b chromo inh -13.3%, PLK1 PBD block inconclusive, JMJD2A Tudor inh inconclusive, G9a inh 44.7µM*, BAZ2B block inconclusive and Sfp PPTase inh 50.1µM*.
`O=C(CCC(=O)Nc1ccc(Br)cc1)N/N=C/c1cc([N+](=O)[O-])ccc1O` gave HP1b chromo inh 34.5%, PLK1 PBD block 2.0%, JMJD2A Tudor inh -12.6%, G9a inh 24.4%, BAZ2B block -32.1% and Sfp PPTase inh 17.0%.
`COc1ccc(C2NC(=O)N(C)C3=C2C(=O)N(c2ccccc2)C3)cc1` (stereo unspecified) gave HP1b chromo inh 23.5%, JMJD2A Tudor inh -3.4%, G9a inh -6.1%[59 µM] and BAZ2B block inconclusive.
For CC(=O)Nc1ccc(SCC(=O)NC(=O)c2ccccc2Br)cc1 the results were HP1b chromo inh 40.3%, PLK1 PBD block 29.9µM*, JMJD2A Tudor inh -0.8%, G9a inh inconclusive and BAZ2B block -5.2%.
CC1CCCC(NC(=O)CN(C)CC(=O)Nc2ccc(F)cc2)C1C (stereo unspecified) was read as HP1b chromo inh 40.3%, PLK1 PBD block 3.8%, JMJD2A Tudor inh 0.3%, G9a inh -1.6%[0.501 µM] and BAZ2B block 6.5%.
For c1ccc(COc2ccc(OCCn3cncn3)cc2)cc1 the results were HP1b chromo inh 40.2%, PLK1 PBD block -1.4%, JMJD2A Tudor inh -9.6%, G9a inh 3.0%[59 µM], BAZ2B block -17.9% and Sfp PPTase inh 10.5%.
